Records with an inconclusive call do not appear. A call without a number means that no potency is given here. Active and inactive are the calls of the source. Calls come from the whole dose curve; as a rule, active = well fitted curve in the direction sought with a large enough effect; inconclusive = small, poorly fitted or top-dose-only effect, or another doubt; inactive = no such curve, though single readings can be large; an effect the other way counts as inactive or inconclusive.
What was measured:
[1] = target: Aldehyde dehydrogenase, mitochondrial (Homo sapiens) (UniProt P05091); test: qHTS for Inhibitors of the Aldehyde Dehydrogenase Family (ALDH2) Primary screen (AID 2061308); settings: ALDH2 enzyme inhibition qHTS, 1536-well; series mostly up to 56 µM; note: nearly all actives have a fitted effect of over 55% in size
[2] = target: Retinaldehyde dehydrogenase 3 (Homo sapiens) (UniProt P47895); test: qHTS for Inhibitors of the Aldehyde Dehydrogenase Family (ALDH1A3) Primary screen (AID 2061315); settings: ALDH inhibition qHTS; series mostly up to 56 µM

SMILES	Potency [1]	Potency [2]
COc1cc(-c2ccc3ncnc(NCc4nc(C)cs4)c3c2)cc(OC)c1OC	inactive	inactive
CCCCN(C)C(=O)Cn1nc(-c2cncnc2)ccc1=O	inactive	inactive
O=C(NC(c1ccco1)c1cc(Cl)c2cccnc2c1O)c1ccccc1 (configuration not stated)	inactive	inactive
O=C(Nc1nc(-c2ccccc2)cs1)c1ccccc1Cl	inactive	inactive
CC(C)[C@@H](C)/C=C/[C@@H](C)[C@H]1CC[C@H]2C3=CC=C4C[C@@H](O)CC[C@]4(C)C3=CC[C@]12C	inactive	inactive
Cc1ccc(NC(=O)c2cnn3c(-c4ccccc4)cc(C)nc23)cc1	inactive	inactive
N#Cc1nc(Nc2cccc(Cl)c2)c2ncn(C3CCCC3)c2n1	inactive	inactive
CCCn1c(C)nc2c(N3CCOCC3)nc(C)nc21	inactive	inactive
COc1ccccc1-c1ccc(=O)n(CC(=O)NCCc2ccccc2)n1	inactive	inactive
Cn1c(SCC(=O)c2cc3ccccc3o2)nnc1-c1ccccc1	inactive	inactive
COc1cc(O)c(C(CC(=O)N2CCCCC2)c2ccc3c(c2)OCO3)c(OC)c1 (configuration not stated)	inactive	inactive
Cc1cc(-c2nc(Nc3ccc(F)c(F)c3)c3ccccc3n2)cc(C)n1	inactive	inactive
COc1ccc(C2Nc3ccccc3C(=O)N2Cc2cccnc2)cc1COc1c(C)cc(NC(C)=O)cc1C (configuration not stated)	inactive	inactive
Cc1ccc(S(=O)(=O)N2CCN(c3nc(-c4ccco4)nc4ccccc34)CC2)cc1	inactive	inactive
O=C(O)c1ccc(O)c2ncc(N3CCC(N4CCOCC4)C3)cc12 (configuration not stated)	inactive	inactive
O=C(OCC#CCSc1nnc(-c2cc3ccccc3cc2O)o1)c1ccc(F)cc1	inactive	inactive
Cc1ccc(CCCn2c(CCNC(=O)C3CCCCC3)nc3ccccc32)cc1	inactive	inactive
CCC(=O)NC(c1cc(Cl)c2cccnc2c1O)C1CC1 (configuration not stated)	inactive	inactive
O=C(NC(c1ccco1)c1cc(Cl)c2cccnc2c1O)c1ccc(F)c(F)c1 (configuration not stated)	inactive	inactive
Cc1cccc(CNc2ccnc(-c3ccccc3F)n2)c1	inactive	inactive
N/C(=N\c1nnc(-c2ccncc2)s1)Nc1ccc(F)c(C(F)(F)F)c1	inactive	inactive
O=C1CCCC2=C1C(c1[nH]ncc1Cl)NC(=NCc1ccco1)N2 (configuration not stated)	inactive	inactive

SMILES	Potency [1]	Potency [2]
CCOC(=O)c1cccc(-n2cnc(/C=C3\NC(=O)N(CC(=O)OC(C)(C)C)C3=O)c2)c1	inactive	inactive
Cc1ccc(-c2csc(N3CCC(C(N)=O)CC3)n2)cc1	inactive	inactive
O=C(Nc1ccc(-n2cncn2)c(F)c1)Nc1nnc(-c2ccncc2)s1	inactive	inactive
Cc1ccc2oc(NC3=NC(c4[nH]ncc4Cl)C4=C(CCCC4=O)N3)nc2c1 (configuration not stated)	inactive	inactive
COc1ccc2c(=O)n3nc(Nc4cccc(N5CCN(C)CC5)c4)sc3nc2c1	inactive	inactive
CCOc1ccc(NC(=O)Nc2ccc(-c3nc4ccccc4[nH]3)cc2)cc1	inactive	inactive
Cc1noc(-c2ccc(-c3ccc(CC(=O)O)cc3)cc2)c1NC(=O)O[C@H](C)c1ccccc1Cl	inactive	inactive
O=C(Nc1ncc(-c2ccccc2)s1)c1ccc(-c2cccc([N+](=O)[O-])c2)o1	inactive	inactive
N#Cc1c(-c2ccccc2)no[n+]1[O-]	inactive	inactive
O=C(Nc1cccc2c1cnn2-c1ccc(F)cc1)c1ccccn1	inactive	inactive
CC(=O)O[C@@H]1CC(C)=C2[C@H]1[C@H](C)CC[C@H]2/C=C(\C)C(=O)O	inactive	inactive
c1nc(N2CCC(N3CCCC3)CC2)c2cc(-c3ccc4c(c3)OCO4)ccc2n1	inactive	inactive
Cn1nnnc1Sc1ncnc2scc(-c3ccccc3F)c12	inactive	inactive
Cc1ccc(S(=O)(=O)Nc2ccccc2C(=O)Nc2nc(-c3ccccc3)c(Br)s2)cc1	inactive	inactive
C=C1C(=O)O[C@@H]2/C=C(/C)[C@@H](OC(C)=O)C/C=C(\C)C[C@@H](OC(=O)/C(=C/CO)CO)[C@@H]12	inactive	inactive
O=C(O)Cc1cc(F)c(S(=O)(=O)N2CCN(S(=O)(=O)c3ccc4c(c3)OCCO4)CC2)cc1F	inactive	inactive
Cc1cc(C)nc(NC(=S)N2CCN(c3ncccn3)CC2)c1	inactive	inactive
Cc1cc2c(s1)c1cnn(Cc3cccc([N+](=O)[O-])c3)c(=O)c1n2C	inactive	inactive
O=C(COC(=O)CNC(=O)c1ccccc1)Nc1cc(C(F)(F)F)ccc1Cl	inactive	inactive
Cc1ccc(-c2cc(C(=O)Nc3ccc(-n4cncn4)cc3)c3ccccc3n2)cc1C	inactive	inactive
COC(=O)c1cc2c(C(F)(F)F)cc(-c3ccccc3)cc2n1O	inactive	inactive
O=C1c2ccccc2C(=O)N1c1ccccc1O	inactive	inactive

SMILES	Potency [1]	Potency [2]
CCCn1c(C)nc2c(NCCN3CCCC3)nc(C)nc21	inactive	inactive
Cc1ccc(C)c(OC2=NS(=O)(=O)c3ccccc32)c1	inactive	inactive
COc1cc(O)c(C(CC(=O)N2CCCC(C)(C)C2)c2ccc3c(c2)OCO3)c(OC)c1 (configuration not stated)	inactive	inactive
Cn1nnnc1Sc1ncnc2scc(-c3cccc(C#N)c3)c12	inactive	inactive
O=c1c2ccccc2nc2sc(Nc3ccc(F)cc3)nn12	inactive	inactive
C=C(C)C(=O)O[C@H]1C[C@@](C)(O)C(=O)CC(O)/C(C)=C\[C@H]2OC(=O)C(=C)[C@H]12 (some centres not stated)	inactive	inactive
CCCCCN1CCC(C(=O)Nc2ccc([S+](=O)([O-])Nc3nccs3)cc2)CC1	inactive	inactive
O=C(NCCc1nc2ccccc2n1CCOc1ccc(C(F)(F)F)cc1)C1CCCCC1	inactive	inactive
COc1ccc(OC)c(C2=Nn3c(nnc3-c3ccccc3C)SC2)c1	inactive	inactive
COc1cccc2nc3sc(Nc4ccc5c(c4)CCC5)nn3c(=O)c12	inactive	inactive
CC1=C(C(=O)Nc2ccccc2Cl)C(c2ccccc2Br)N=C(Nc2nc3ccccc3o2)N1 (configuration not stated)	inactive	inactive
COc1cccc(C2c3c(ncn(-c4ccccc4)c3=N)Oc3ccc4ccccc4c32)c1OC (configuration not stated)	inactive	inactive
CC(=O)c1ccc(N2CCN(S(=O)(=O)c3ccc4c(c3)CC(C)N4C(C)=O)CC2)cc1 (configuration not stated)	inactive	inactive
CC(C)(C)OC(=O)Cc1nnc(C(C(=O)OCc2ccccc2)c2ccccc2)s1 (configuration not stated)	inactive	inactive
Cn1nnnc1Sc1ncnc2scc(-c3cc4ccccc4o3)c12	inactive	inactive
NC(=O)c1ccc(-c2noc(-c3cccc(Cl)c3)n2)cc1	inactive	inactive
Cc1cc(C)nc(NC(=S)N2CCN(c3ncc(C(F)(F)F)cc3Cl)CC2)c1	inactive	inactive
CC(C)(C)NC(=O)N1CCC(C(=O)Nc2ccc([S+](=O)([O-])Nc3nccs3)cc2)CC1	inactive	inactive
COc1ccc([S+](=O)([O-])Nc2ccc(-c3nc4ccccc4[nH]3)cc2)cc1OC	inactive	inactive
O=C(Nc1nc(-c2ccccc2)cs1)c1ccncc1NS(=O)(=O)c1ccc(N2CCCC2=O)cc1	inactive	inactive
CCCCNc1nc(C)nc2c1nc(-c1ccccc1)n2CCN1CCCC1	inactive	inactive
O=C(CNC(=O)c1ccc([N+](=O)[O-])cc1)OC(C(=O)Nc1cc(C(F)(F)F)ccc1Cl)c1ccccc1 (configuration not stated)	inactive	inactive

SMILES	Potency [1]	Potency [2]
Cc1cc(NS(=O)(=O)c2cc3c(cc2F)NC(=O)CC3)ccc1Cl	inactive	inactive
COc1ccc(-c2ccc(=O)n(CC(=O)NCCc3ccccc3)n2)cc1OC	inactive	inactive
c1cncc(CNc2ncnc3ccc(-c4ccc5c(c4)OCCO5)cc23)c1	inactive	inactive
Cc1cc(NS(=O)(=O)C2CCN(C(=O)Cc3ccc(Cl)c(Cl)c3)CC2)no1	inactive	inactive
O=C(CSc1nnc(-c2cccc([S+](=O)([O-])N3CCCC3)c2)n1-c1ccccc1)Nc1cccc(F)c1	inactive	inactive
O=C([C@@H](Cc1ccc(O[S+](=O)([O-])c2ccccn2)cc1)N[S+](=O)([O-])c1cccc2cccnc12)N1CCN(c2ccccc2)CC1	inactive	inactive
CC(=O)c1ccc(O[C@@H]2O[C@H](CO)[C@@H](O)[C@H](O)[C@H]2O)cc1	inactive	inactive
O=c1c2ccccc2nc2sc(Nc3cccc4ccccc34)nn12	inactive	inactive
Nc1ccccc1CNc1ccc(S(=O)(=O)Nc2nccs2)cc1	inactive	inactive
CC1=C(C(=O)Nc2ccc(C)cc2)C(c2ccccc2Br)N=C(Nc2nc3ccccc3o2)N1 (configuration not stated)	inactive	inactive
O=C(Nc1cc(C(F)(F)F)ccc1Cl)C(O)Cc1ccccc1 (configuration not stated)	inactive	inactive
N#Cc1ccccc1Nc1ncc(-c2cccc3ccccc23)o1	inactive	inactive
c1ccc(-c2nc(NCc3ccc(-c4cccnc4)cc3)c3ccccc3n2)cc1	inactive	inactive
O=C1CCc2cc(S(=O)(=O)Nc3ccc4ccccc4c3)ccc2N1	inactive	inactive
N#Cc1nc(NCCCO)nc(Nc2ccccc2)n1	inactive	inactive
Cc1ccc(OCCn2c(CCNC(=O)/C=C/c3ccccc3Cl)nc3ccccc32)cc1	inactive	inactive
Cc1c(C(O)(c2ccccc2)c2ccccc2)[n+]2ccccc2n1C	inactive	inactive
O=C(O)CNc1cccc(-c2nn3c(=O)cc(N4CCNCC4)nc3s2)c1	inactive	inactive
COc1cc(-c2csc(N3CCC(C(N)=O)CC3)n2)cc(OC)c1OC	inactive	inactive
Cc1cc(C)n2ncc(C(=O)Nc3ccc(Cl)c(Cl)c3)c2n1	inactive	inactive

From PubChem BioAssay (NCATS)
